This passage reports Potency and outcome results from PubChem BioAssay (NCATS).

Values joined by “and” are separate entries in the source; they are usually repeats but may differ in a detail not shown here. Equal entries are not always repeated. Results filed as inconclusive are left out. A number with no mark means an inactive call. Active and inactive are the calls of the source. The call rests on the fitted dose curve; in most records, active means well fitted curve in the direction sought with a large enough effect; inconclusive means small, poorly fitted or top-dose-only effect, or another doubt; inactive means no such curve, though single readings can be large; an effect the other way counts as inactive or inconclusive. Peptide text beside a SMILES is read from it.

For experiment [1], the target named is Furin (Homo sapiens) (UniProt P09958). Briefly: Furin counterscreen qHTS for Zika virus inhibitors (AID 1347149).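 Further: purified recombinant full-length human furin enzyme at 5 nM; fluorescence gain from furin cutting a BOC-RVRR-AMC peptide substrate over 15 min; top concentration of the series differs between compounds; nearly all actives have a fitted effect of over 70% in size.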 Summed up: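 Fluorogenic cleavage of BOC-RVRR-AMC (2 microM final, Km ~15 µM) was monitored (ex 340, em 450 nm) at 37C after 15 min RT preincubation of 5 nM furin with compounds in HEPES pH 7.0 buffer with CaCl2 and Triton X-100. Percent inhibition was fitted to a 4-parameter Hill curve.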
Chain of Furin (Homo sapiens) (P09958 whole entry, looked up): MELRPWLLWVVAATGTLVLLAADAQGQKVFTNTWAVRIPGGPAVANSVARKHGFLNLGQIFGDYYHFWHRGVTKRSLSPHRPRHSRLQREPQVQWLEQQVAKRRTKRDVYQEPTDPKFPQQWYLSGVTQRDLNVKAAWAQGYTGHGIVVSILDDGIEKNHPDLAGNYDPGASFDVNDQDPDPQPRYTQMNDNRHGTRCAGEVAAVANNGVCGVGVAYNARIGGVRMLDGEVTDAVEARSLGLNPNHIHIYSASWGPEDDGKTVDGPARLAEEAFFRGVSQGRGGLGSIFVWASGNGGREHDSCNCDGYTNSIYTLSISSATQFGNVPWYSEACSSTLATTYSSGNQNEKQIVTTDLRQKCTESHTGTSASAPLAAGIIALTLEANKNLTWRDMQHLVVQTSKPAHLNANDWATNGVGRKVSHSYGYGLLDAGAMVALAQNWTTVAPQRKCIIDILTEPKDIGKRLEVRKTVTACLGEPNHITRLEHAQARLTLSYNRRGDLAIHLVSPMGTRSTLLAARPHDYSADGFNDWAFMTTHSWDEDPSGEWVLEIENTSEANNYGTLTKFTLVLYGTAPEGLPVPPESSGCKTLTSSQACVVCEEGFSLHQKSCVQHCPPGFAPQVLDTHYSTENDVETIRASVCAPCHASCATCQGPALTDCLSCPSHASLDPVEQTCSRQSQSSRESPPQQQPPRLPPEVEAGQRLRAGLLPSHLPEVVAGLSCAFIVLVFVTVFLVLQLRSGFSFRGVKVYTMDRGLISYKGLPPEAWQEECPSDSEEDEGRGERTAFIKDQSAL

In experiment [2] the test system is Zika virus NS2B-NS3 protease (linked construct). Briefly: Confirmatory screen NINDS AMC qHTS for Zika virus inhibitors (AID 1347152). Further: potency means the concentration at half of the fitted maximal effect; nearly all actives have a fitted effect of over 70% in size. Summed up:
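Linked NS2B-NS3 1 nM, Tris pH 8.0/0.01% Tween 20; cpd 15 min RT dark; + Nle-KRR-AMC 10 µM (Km 18.3 µM); read 0 and 15 min, 340/450 nm; %inh vs controls, 4-param Hill.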

The subject of experiment [3] is Zika virus NS2B-NS3 protease (unlinked complex). In words: Confirmatory screen GU AMC qHTS for Zika virus inhibitors (AID 1347153).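 Further: enzyme at 25 nM with substrate at 10 µM below its Km of 18.3 µM; potency means the concentration at half of the fitted maximal effect; nearly all actives have a fitted effect of over 70% in size.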 As to conditions: Recombinant NS2B-NS3 protease, AMC substrate fluorescence. Summed up:
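Fluorescence change (ex 340/em 450 nm) over 15 min, ~20% substrate conversion, normalized to no-inhibitor and no-enzyme controls, then Hill-fitted. Unlinked protease at 25 nM; AMC peptide 10 µM.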

The nature of experiment [4]: Confirmatory screen GU Rhodamine qHTS for Zika virus inhibitors qHTS (AID 1347157). Further: potency means the concentration at half of the fitted maximal effect; nearly all actives have a fitted effect of over 70% in size. As to conditions: purified enzyme assay, Rhodamine110 substrate fluorescence, 15 min. Summed up:
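Percent inhibition came from the 15-min rise in Rhodamine110 fluorescence (1.5 microM substrate, ~15% conversion), normalized to no-inhibitor and no-enzyme wells and Hill-fitted. Unlinked protease, 25 nM, pH 8.0 Tris buffer; compounds up to 114 microM, 15-min preincubation.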

Experiment [5] in a line: ZIKV-mCherry secondary qHTS for Zika virus inhibitors (AID 1347158). Further: top concentration of the series differs between compounds. Summed up: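 Vero cells, 5,000/well, plated overnight at 37 °C, then compound added and infected with recombinant ZIKV-mCherry at MOI 1 for 48-72 h. PFA-fixed, Hoechst nuclear stain, high-content imaging; cells with mCherry intensity above 450 RFU scored infected, reported as percent infection.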
Experiment [6] deals with Zika virus NS2B-NS3 protease (unlinked complex). Briefly: Primary screen GU Rhodamine qHTS for Zika virus inhibitors: Unlinked NS2B-NS3 protease assay (AID 1347159). Further: nearly all actives have a fitted effect of over 60% in size. Further: potency means the concentration at half of the fitted maximal effect. Summed up: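 A qHTS format was used, with compound concentrations ranging up to 114 microM. Each compound was preincubated with 25 nM NS2B-NS3 protease, and the substrate was then added at 1.5 microM. Curves were fitted with a 4-parameter Hill model.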

The test system of experiment [7] is Zika virus NS2B-NS3 protease (linked construct). Briefly: Primary screen NINDS Rhodamine qHTS for Zika virus inhibitors (AID 1347160). Further: nearly all actives have a fitted effect of over 55% in size. Further: potency means the concentration at half of the fitted maximal effect. Summed up:
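Kinetic fluorescence (Ex 480 nm, Em 540 nm) over 15 min with 1.5 microM Rhodamine110 peptide and 25 nM linked protease.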

Experiment [8] can be described thus: Confirmatory screen NINDS Rhodamine qHTS for Zika virus inhibitors (AID 1347161). Further: potency means the concentration at half of the fitted maximal effect; nearly all actives have a fitted effect of over 60% in size. The settings on record: purified enzyme assay, Rhodamine110 substrate fluorescence, 15 min. Summed up: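 Each compound, titrated, sat 15 min with 25 nM linked protease before 1.5 microM Rhodamine110 substrate went in. Fluorescence gain over the next 15 min, in pH 8.0 Tris with Tween 20, gave Hill-fitted curves.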

Experiment [9] deals with Zika virus NS2B-NS3 protease (linked). Briefly: 384 well plate NINDS AMC confirmatory qHTS for Zika virus inhibitors (AID 1347163). Further: nearly all actives have a fitted effect of over 50% in size. Further: potency means the concentration at half of the fitted maximal effect. Summed up: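 Linked protease 5/30/60 nM final; cpds up to 1 mM final, ~15 min preinc. Substrate Ac-VKTGKR-AMC 30 microM final. RT, dark, 25 min; FI ex 355/em 460; normalized to no-enzyme/no-inhibitor ctrls.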
In experiment [10] the test system is Zika virus NS2B-NS3 protease (linked construct). Briefly: 384 well plate NINDS Rhodamine confirmatory qHTS for Zika virus inhibitors (AID 1347164).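 Further: fluorescence from protease cleavage of Ac-LKRR-rhodamine 110 substrate; nearly all actives have a fitted effect of over 65% in size.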 Further: potency means the concentration at half of the fitted maximal effect. Summed up:
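Fluorescence read at ex 485 nm/em 538 nm, 25 min after adding 10 microM Ac-LKRR-Rd substrate at room temperature in the dark; signal normalized to no-enzyme and no-inhibitor controls. Enzyme final 5, 30 or 60 nM; compounds, ~15 min preincubation.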

Experiment [11] in a line: HepG2 cells viability qHTS for Zika virus inhibitors (AID 1347168). Summed up: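 Compounds were tested in concentration series on cells grown in DMEM containing 4% FBS. After 24 to 48 hours, cellular ATP was measured by luminescence with CellTiter Glo.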
The test system of experiment [12] is Zika virus NS2B-NS3 protease. Briefly: Primary screen GU AMC qHTS for Zika virus inhibitors (AID 1347154). Further: nearly all actives have a fitted effect of over 70% in size. Summed up: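 Fluorogenic AMC-substrate cleavage by noncovalent NS2B-NS3 protease complex (25 nM, pH 8.0 Tris buffer with Tween 20) followed for 15 minutes at room temperature (~20% conversion). Percent inhibition from ex340/em450 signal change, fitted by 4-parameter Hill equation.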

For `CC(C)C(=O)c1cn(CC(=O)COc2ccc(Oc3ccccc3)cc2)c2ccc(C(=O)O)cc12`, the Potency result in experiment [1] and in [10] was “inactive” in each case. The Potency is 44.1 µM (active) in [2]; 44.1 µM (active) in [3]; 8.79 µM (active) in [4]; 8.91 µM (active) in [6]; 8.91 µM (active) in experiment [7]; 5.55 µM (active) in [8]. Also, the Potency in [9] was 44.7 µM (active). Moreover, the compound was classed as inactive in experiment [5] and in experiment [11].

For the compound `CC(C)C1=CCC(C)(O)C(OC2OC(CO)C(O)C(O)C2O)C1` (stereo unspecified), the Potency result in experiment [1] is “inactive”. Further, the Potency is 27.3 µM (active) in [4]; 22.4 µM (active) in [6]; 10 µM (active) in experiment [7]; 7.68 µM (active) in experiment [8]; 5.62 µM (active) in [10]. Moreover, the compound was classed as inactive in experiment [5] and in [11].

Take `C=C1CC[C@@H]2[C@](C)(CO[C@@H]3O[C@H](CO)[C@@H](O)[C@H](O)[C@H]3O)CCC[C@@]2(C)[C@@H]1CCC1=CCOC1=O`: the Potency result in [1], in experiment [6] and in [7] was “inactive” throughout.

Take `O=C(O)CC/C=C\CC[C@H]1[C@@H](N2CCCCC2)[C@@H](O)C[C@@H]1OCc1ccc(-c2ccccc2)cc1`: the outcome in [12] was inactive.

For the compound `CCOc1ccc(-c2ccc(Cn3c(CC(C)(C)C(=O)O)c(SC(C)(C)C)c4cc(OCc5ccc(C)cn5)ccc43)cc2)cn1`, the Potency in experiment [2] was 7.84 µM (active); in experiment [4], 1.75 µM (active); in experiment [6], 2.51 µM (active) and 2.82 µM (active); in [7], 3.16 µM (active); in [8] it was 2.21 µM (active). Moreover, in experiment [10], the Potency entry was “inactive”. Also, the compound was classed as inactive in experiment [11].

For the compound `CC(=O)N[C@@H](CC(=O)O)C(=O)N[C@@H](CCC(=O)O)C(=O)O` (Ac-Asp-Glu-OH), the call in experiment [12] was inactive.

Take `COc1cccc(-n2nc(C(=O)O)cc2-c2ccc(C3CCCCC3)c(Cl)c2)c1`: the Potency in [2] is 13.9 µM (active); in [3], 12.4 µM (active); in [4], 2.21 µM (active); in experiment [7], 2.51 µM (active); in experiment [8], 1.97 µM (active); in experiment [10], 5.01 µM (active). Also, the compound was classed as inactive in [11].

Consider `CCOc1c2c(c(OCC)c3ccccc13)C(=O)N(c1ccc(CC(=O)NS(=O)(=O)c3ccccc3)cc1)C2`, for which the Potency entry in experiment [1], in experiment [9] and in [10] was “inactive” each time. Moreover, the Potency was 44.1 µM (active) in [2]; 44.1 µM (active) in [3]; 4.94 µM (active) in [4]; 3.98 µM (active) in experiment [6]; 8.91 µM (active) in experiment [7]; 4.41 µM (active) in [8]. In addition, the result in experiment [11] was inactive.

Consider `CC1C/C=C/C=C\CCCCC(O)C/C=C/C(=O)O1` (stereo unspecified), for which the Potency in experiment [4] is 44.1 µM (active); in [6], 17.8 µM (active); in experiment [8], 49.4 µM (active). For the same compound, in experiment [7], the Potency result is “inactive”.

Consider `O=S(=O)(O)c1cc(O)c2c(N=Nc3ccc(Nc4ccccc4)c4c(S(=O)(=O)O)cccc34)cc(S(=O)(=O)O)cc2c1`, for which the Potency in experiment [4] was 2.82 µM (active); in experiment [8], 5.62 µM (active); in experiment [9], 12.6 µM (active); in experiment [10] it was 6.31 µM (active).
